Measurements: the supplement of paper PMC11732987, “Enantioselective OTUD7B fragment discovery through chemoproteomics screening and high-throughput optimisation” (Communications Chemistry, 2025)

Key:
Test in all cases: log2 ratio of Biotin-Ahx-Ub-VS probe labelling (fragment/DMSO); higher = less target engagement (more negative = stronger competition), active = hit call of the paper (q ≤ 0.05, log2 ratio ≤ -1)
Details in all cases: compound concentration: 200 uM; treatment time: 3 h
USP34 = USP34 (UniProt Q70CQ2)
How it was run: (§1)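 Average log2 ratios of fragment over vehicle were obtained by unpaired t-test from global-median-normalised Spectronaut label-free quantities. Proteins with ≥2 unique peptides were included. HEK293T lysate (495 µg per sample) was treated in triplicate with fragment at 200 µM or vehicle for 3 h, then with Biotin-Ahx-Ub-VS at 0.5 µM final for 1 h, and labelled DUBs were NeutrAvidin-enriched and run by diaPASEF LC-MS/MS.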

USP36 = target: T1, USP36 (UniProt Q9P275)
T1 sequence (whole entry): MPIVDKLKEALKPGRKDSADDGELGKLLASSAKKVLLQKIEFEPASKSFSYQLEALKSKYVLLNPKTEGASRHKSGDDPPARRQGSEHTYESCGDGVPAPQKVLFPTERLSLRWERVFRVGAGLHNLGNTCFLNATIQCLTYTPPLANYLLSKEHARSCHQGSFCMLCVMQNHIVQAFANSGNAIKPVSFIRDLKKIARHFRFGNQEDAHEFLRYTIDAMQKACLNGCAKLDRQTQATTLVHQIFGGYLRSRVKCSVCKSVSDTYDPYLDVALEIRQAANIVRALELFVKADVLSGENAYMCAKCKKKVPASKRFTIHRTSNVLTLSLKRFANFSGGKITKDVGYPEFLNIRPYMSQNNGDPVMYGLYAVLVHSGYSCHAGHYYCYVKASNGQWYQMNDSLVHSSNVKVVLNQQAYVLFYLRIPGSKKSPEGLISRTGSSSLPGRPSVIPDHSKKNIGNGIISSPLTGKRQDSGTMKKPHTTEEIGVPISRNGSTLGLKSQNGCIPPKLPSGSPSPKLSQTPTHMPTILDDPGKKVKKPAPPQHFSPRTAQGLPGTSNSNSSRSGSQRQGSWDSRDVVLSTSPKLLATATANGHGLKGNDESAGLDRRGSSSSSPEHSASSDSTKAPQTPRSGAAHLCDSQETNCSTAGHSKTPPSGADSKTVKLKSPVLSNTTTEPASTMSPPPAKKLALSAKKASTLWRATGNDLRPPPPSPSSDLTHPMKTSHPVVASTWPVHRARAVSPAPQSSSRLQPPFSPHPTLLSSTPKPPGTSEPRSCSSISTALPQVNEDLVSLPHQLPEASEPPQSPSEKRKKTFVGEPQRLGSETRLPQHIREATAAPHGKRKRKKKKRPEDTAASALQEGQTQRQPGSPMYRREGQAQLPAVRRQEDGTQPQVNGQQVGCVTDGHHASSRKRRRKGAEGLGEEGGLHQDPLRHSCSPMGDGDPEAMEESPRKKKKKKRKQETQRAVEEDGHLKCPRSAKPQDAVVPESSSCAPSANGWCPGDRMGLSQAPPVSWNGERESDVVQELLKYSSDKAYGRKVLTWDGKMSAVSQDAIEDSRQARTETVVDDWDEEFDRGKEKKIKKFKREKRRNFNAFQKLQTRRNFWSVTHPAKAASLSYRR
How it was run: as §1

USP38 = target: T2, USP38 (UniProt Q8NB14)
T2 sequence (whole entry): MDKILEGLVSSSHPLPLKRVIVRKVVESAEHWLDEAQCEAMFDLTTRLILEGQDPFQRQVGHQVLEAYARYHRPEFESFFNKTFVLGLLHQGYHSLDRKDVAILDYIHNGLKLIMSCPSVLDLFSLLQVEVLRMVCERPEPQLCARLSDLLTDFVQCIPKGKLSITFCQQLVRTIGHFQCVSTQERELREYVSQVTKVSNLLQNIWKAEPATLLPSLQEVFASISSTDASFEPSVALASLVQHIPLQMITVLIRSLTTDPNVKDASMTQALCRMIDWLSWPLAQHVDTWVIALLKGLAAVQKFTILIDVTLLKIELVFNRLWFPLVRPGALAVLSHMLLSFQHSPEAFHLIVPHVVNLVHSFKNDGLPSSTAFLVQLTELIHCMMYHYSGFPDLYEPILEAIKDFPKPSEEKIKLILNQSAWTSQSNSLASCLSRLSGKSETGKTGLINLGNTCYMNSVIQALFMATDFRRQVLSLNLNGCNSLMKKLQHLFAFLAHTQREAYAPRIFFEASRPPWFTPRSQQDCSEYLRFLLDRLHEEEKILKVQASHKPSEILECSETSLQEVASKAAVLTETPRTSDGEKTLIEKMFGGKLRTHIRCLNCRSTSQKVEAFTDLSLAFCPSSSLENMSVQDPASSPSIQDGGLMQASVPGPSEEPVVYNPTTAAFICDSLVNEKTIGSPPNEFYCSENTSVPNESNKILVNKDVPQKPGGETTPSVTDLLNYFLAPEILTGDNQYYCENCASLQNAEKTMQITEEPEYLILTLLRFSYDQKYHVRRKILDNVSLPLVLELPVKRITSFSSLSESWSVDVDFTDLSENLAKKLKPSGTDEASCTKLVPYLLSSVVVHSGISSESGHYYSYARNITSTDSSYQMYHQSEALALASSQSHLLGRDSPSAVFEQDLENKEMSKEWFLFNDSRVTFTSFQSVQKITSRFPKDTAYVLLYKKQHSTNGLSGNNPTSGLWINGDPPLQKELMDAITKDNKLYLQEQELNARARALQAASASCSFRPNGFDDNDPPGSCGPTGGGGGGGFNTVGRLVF
How it was run: as §1

USP39 = target: T3, USP39 (UniProt Q53GS9)
T3 sequence (whole entry): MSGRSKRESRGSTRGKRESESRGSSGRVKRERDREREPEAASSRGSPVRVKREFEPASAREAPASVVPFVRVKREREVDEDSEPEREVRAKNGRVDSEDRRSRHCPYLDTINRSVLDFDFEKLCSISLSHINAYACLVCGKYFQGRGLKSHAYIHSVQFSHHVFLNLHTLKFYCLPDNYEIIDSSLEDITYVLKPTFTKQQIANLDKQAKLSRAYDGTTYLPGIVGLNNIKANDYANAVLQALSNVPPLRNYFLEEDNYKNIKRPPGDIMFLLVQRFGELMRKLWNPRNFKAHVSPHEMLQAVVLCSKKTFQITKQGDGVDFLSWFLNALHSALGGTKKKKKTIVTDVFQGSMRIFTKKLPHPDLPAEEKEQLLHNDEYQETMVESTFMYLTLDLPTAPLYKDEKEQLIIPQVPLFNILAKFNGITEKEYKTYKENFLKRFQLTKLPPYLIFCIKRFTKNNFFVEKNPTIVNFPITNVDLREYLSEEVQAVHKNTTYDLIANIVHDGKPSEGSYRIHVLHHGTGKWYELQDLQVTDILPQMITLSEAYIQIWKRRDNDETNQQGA
How it was run: as §1

USP4 = target: T4, USP4 (UniProt Q13107)
T4 sequence (whole entry): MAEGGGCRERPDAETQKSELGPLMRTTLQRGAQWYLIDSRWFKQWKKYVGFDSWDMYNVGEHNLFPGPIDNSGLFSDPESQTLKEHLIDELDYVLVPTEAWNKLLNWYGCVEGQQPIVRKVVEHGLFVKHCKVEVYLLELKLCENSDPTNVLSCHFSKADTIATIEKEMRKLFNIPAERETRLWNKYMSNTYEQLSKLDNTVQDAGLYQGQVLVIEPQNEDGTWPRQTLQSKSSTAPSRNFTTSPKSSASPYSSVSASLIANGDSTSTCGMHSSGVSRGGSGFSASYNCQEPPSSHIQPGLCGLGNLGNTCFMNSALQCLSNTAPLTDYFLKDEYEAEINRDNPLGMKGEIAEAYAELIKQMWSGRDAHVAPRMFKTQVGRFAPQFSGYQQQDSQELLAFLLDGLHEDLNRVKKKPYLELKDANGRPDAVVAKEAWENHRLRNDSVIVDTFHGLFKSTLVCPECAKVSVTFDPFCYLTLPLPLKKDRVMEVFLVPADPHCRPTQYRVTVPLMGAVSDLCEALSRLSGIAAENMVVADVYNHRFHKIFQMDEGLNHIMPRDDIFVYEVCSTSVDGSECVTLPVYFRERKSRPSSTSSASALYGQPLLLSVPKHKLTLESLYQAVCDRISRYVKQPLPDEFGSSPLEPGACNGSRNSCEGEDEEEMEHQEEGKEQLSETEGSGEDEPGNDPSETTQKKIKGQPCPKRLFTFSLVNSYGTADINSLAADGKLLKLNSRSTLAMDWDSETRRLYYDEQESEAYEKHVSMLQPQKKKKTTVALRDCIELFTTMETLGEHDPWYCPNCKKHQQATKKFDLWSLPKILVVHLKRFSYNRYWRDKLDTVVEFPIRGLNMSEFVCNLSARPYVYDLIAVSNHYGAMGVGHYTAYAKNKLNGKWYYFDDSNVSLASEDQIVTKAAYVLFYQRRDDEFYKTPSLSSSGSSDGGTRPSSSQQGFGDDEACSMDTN
How it was run: as §1

Measured: log2 ratio of Biotin-Ahx-Ub-VS probe labelling

USP34, sequence (Q70CQ2 whole entry, the tested form may be a part): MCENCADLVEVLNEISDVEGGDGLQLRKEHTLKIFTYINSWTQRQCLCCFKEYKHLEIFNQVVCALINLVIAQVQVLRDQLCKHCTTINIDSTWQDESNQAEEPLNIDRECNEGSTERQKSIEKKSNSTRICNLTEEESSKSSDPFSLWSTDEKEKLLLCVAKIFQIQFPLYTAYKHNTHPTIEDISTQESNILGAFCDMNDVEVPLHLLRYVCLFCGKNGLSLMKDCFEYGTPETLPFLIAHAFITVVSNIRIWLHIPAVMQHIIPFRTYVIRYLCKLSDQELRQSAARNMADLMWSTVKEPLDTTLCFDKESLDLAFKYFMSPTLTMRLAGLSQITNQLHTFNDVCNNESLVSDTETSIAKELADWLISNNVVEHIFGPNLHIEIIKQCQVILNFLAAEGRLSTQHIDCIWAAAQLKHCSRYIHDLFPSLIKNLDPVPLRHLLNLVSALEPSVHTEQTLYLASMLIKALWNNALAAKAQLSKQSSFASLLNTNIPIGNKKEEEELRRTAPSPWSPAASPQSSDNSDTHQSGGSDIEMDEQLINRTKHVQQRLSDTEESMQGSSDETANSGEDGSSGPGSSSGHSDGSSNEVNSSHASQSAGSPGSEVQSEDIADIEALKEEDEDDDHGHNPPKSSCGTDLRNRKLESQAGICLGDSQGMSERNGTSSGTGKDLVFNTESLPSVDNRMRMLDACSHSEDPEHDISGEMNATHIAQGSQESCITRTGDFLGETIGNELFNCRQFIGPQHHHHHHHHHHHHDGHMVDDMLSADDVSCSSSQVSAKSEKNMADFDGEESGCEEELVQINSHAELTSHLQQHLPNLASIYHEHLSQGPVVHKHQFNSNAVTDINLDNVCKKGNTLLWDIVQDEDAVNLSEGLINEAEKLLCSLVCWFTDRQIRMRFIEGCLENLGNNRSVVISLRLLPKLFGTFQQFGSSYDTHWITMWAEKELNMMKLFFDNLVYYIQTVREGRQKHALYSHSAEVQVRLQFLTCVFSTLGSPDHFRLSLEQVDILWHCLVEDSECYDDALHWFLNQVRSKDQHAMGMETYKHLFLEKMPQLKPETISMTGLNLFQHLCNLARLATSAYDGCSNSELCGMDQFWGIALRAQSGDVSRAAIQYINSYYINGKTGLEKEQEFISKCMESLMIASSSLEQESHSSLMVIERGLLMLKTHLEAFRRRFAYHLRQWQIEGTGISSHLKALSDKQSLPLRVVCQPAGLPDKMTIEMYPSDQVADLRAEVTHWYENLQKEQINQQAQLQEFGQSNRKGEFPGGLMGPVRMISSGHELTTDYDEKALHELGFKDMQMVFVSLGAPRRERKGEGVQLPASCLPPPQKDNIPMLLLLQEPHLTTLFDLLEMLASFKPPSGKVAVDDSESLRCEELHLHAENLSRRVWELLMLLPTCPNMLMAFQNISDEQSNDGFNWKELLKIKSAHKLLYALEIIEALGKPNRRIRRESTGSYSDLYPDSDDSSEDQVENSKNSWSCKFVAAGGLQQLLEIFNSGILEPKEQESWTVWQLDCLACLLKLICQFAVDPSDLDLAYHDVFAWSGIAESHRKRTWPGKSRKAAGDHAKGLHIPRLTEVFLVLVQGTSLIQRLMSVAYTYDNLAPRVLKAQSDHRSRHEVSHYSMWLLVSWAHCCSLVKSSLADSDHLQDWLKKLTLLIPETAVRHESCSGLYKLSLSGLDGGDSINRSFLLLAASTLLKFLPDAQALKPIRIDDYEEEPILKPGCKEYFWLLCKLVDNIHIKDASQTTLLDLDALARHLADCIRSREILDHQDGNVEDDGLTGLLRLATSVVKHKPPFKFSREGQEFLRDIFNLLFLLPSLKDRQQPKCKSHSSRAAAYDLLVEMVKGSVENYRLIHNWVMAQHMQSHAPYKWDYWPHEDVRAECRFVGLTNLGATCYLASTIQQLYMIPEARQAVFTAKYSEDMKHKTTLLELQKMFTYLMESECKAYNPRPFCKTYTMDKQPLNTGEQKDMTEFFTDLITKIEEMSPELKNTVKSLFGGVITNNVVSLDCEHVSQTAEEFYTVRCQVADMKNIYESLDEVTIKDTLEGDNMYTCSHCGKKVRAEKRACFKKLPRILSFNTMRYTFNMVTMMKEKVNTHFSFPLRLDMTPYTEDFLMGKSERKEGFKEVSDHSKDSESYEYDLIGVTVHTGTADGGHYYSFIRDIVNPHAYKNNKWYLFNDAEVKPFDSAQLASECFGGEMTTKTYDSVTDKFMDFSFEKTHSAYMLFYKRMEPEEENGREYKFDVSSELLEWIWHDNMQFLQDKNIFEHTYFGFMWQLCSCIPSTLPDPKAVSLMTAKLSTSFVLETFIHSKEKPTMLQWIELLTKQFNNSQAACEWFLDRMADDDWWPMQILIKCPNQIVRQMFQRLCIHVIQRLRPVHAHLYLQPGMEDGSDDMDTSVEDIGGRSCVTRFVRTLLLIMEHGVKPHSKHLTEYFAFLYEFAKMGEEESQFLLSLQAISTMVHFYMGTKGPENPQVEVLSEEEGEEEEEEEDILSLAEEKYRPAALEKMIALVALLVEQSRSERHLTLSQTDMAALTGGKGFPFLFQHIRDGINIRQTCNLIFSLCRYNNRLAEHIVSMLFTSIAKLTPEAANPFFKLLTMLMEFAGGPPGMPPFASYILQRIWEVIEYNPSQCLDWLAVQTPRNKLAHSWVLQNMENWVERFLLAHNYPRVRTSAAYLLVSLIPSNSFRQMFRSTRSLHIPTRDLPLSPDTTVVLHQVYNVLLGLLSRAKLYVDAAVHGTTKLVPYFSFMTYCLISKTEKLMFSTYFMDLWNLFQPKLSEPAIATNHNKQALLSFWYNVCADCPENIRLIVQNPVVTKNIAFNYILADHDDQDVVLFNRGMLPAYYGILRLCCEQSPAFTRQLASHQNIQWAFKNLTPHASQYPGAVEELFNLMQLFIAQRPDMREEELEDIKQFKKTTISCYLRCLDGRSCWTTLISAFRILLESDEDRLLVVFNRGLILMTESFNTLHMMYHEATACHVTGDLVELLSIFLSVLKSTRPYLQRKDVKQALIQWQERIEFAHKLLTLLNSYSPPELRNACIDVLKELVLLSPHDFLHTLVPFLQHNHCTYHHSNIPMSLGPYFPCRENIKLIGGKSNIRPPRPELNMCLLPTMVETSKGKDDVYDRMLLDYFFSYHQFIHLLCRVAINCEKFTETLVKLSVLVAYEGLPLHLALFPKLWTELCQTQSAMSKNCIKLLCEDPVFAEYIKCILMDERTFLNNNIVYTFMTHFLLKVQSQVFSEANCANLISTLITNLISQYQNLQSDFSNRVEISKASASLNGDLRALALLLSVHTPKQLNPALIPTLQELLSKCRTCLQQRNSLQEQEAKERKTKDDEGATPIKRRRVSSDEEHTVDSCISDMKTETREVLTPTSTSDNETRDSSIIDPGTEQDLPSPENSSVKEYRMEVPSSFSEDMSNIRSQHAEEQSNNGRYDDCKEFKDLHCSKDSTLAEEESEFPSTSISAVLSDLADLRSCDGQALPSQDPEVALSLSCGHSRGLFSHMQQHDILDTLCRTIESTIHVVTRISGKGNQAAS

O=C(CCl)NCc1noc(C2CC2)n1
inactive: USP34 -0.18 | USP36 -0.144 | USP38 -0.0158 | USP39 0.182 | USP4 0.00316
